GLP1R inv ag = inverse agonists of human GLP-1 receptor. Potency, µM (highest dose often 38.3 µM), for inactives: top-dose activity change, negative = inhibition, usual class: inhibitors. P43220. HEK293 GLP-1R CRE-luciferase, luminescence, 24 h; GLP-1R form is constitutively active. hit rate 1.6% among 410,000. AID 624417; note: potency is the fitted concentration of half-maximal effect; % is set by controls: 0 for no effect and ±100 for the full control effect; nearly all actives have a fitted effect of over 55% in size
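Readout was luciferase luminescence, measured 12 min after detection reagent at room temperature. Beforehand, GLP-1R reporter HEK293 cells had sat 12 h, then received compounds for 24 hr at 37 deg C.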
GLP-1R agonist = GLP-1 receptor (human) agonism. Potency, µM (doses to about 45.6 µM), without a hit: at the top dose activation, actives largely listed as activators. P43220. AID 624172. HEK293 GLP-1R CRE-luciferase, luminescence, 4-6 h; cells express a hypersensitive GLP-1R form. hit rate 0.007% among 380,000; note: potency is the fitted concentration of half-maximal effect; % of control where 0% means no effect
HEK293 tox = cytotoxic in the GLP-1 receptor inverse agonist counter-screen; HEK293 cAMP-luciferase reporter cells, luminescence, 24 h; Potency, µM (highest dose often 38.3 µM), for inactives: at the highest dose activity change, negative = inhibition, actives largely listed as inhibitors; hit rate 0.13% among 410,000;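 note: loss of luciferase light is scored as toxicity; potency is the fitted concentration of half-maximal effect; % is set by controls: 0 for no effect and ±100 for the full control effect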
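A 23 nL compound transfer followed 12 hours of cell culture at 37 deg C; exposure then lasted 24 hr. Luciferase assay detection reagent was dispensed and plates read for luminescence after a 12 min room-temperature wait.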
TSHR antag = blocks TSH signaling through the human TSH receptor | P16473 | TSHR-expressing cells, TSH-stimulated cAMP HTRF, 2 h; active compounds read low | activity change, negative = inhibition, % at 11.5 µM | hit rate 0.2% among 330,000;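 active = activity change below a set negative limit, meaning inhibition stronger than a set level, cut at about -70% in these data; inconclusive = activity change between two set negative limits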; note: % is set by controls: 0 for no effect and ±100 for the full control effect
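Antagonism was scored as loss of TSH-driven cAMP in TSHR cells, stimulated with 4nM TSH (EC80) for 2 hours at 37 deg C and detected by homogeneous HTRF competition immunoassay.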
PTHR1 ag = activates the human parathyroid hormone receptor PTHR1. Q03431. HEK293 GP2 PTHR1 cells, GloSensor cAMP luminescence, 1 h. Potency, µM (top dose mostly 115 µM), inactives show at the top dose activation, actives largely listed as activators. hit rate 0.075% among 410,000. AID 743266; note: potency is the fitted concentration of half-maximal effect; nearly all actives have a fitted effect of over 55% in size
Target sequence (Q03431 whole entry, looked up): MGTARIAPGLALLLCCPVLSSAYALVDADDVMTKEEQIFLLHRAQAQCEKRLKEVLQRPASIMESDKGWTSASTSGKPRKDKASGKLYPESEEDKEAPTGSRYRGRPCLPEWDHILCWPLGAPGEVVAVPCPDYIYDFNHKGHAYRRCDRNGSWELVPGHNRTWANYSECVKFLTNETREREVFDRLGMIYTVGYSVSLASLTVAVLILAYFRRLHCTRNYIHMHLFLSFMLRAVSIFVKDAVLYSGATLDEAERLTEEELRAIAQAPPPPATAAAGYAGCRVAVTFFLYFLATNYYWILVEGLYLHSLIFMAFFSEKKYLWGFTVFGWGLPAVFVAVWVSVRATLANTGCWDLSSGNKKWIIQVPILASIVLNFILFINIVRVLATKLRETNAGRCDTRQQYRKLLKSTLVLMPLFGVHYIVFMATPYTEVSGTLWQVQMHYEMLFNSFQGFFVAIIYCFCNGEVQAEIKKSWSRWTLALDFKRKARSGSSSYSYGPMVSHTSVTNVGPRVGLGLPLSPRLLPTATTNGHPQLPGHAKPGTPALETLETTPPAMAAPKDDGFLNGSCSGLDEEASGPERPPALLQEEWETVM
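HEK-293-derived GP2 cells expressing PTHR1 and a GloSensor cAMP reporter, 3,000/well, plated overnight, given luciferin plus IBMX (each 0.5 mM as added) for 1 h at 37 °C, then compound for 1 h at 37 °C. Luminescence was read after 15 min at room temperature.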
Active calls of the source: *; i = inactive; ? = inconclusive; . = no result given; [ ] = dose if it differs, or a comment. A selection: hits, their analogues and other compounds. The true share with any hit is near 1.8%. Unless noted, calls come from the whole dose curve; as a rule, active = well fitted curve in the direction sought with a large enough effect; inconclusive = small, poorly fitted or top-dose-only effect, or another doubt; inactive = no such curve, though single readings can be large; an effect the other way counts as inactive or inconclusive.

SMILES	GLP1R inv ag	GLP-1R agonist	HEK293 tox	TSHR antag	PTHR1 ag
CC1CCC(N(C)C(=O)CN2C(=O)NC(c3ccccc3)(c3ccccc3)C2=O)CC1 (centres undefined)	10µM*	-3%	-2%	.	-26%
COc1ccc(Cc2nc3ccc(C(=O)NCCc4ccc(Cl)cc4)cc3o2)cc1	13%	.	-1%	.	i
CCCCN(CCCNC(=O)c1ccc(Sc2ccc(Cl)cc2)c(NC(C)=O)c1)c1ccccc1	?	.	-4%	.	i
CCN(CC)C(=S)SCC(=O)NC12CC3CC(CC(C3)C1)C2	2.8µM*	18%	0%	-25	-28%
CCN(c1ccccc1)S(=O)(=O)c1ccc(Cl)c(NC(=O)CN2CCCCCC2)c1	1.6µM*	21%	0%	-15	-27%
COc1cccc(N2CC(NC(=O)C3CCCCC3)CC2=O)c1 (centres undefined)	5%	.	0%	.	-13%
Cc1cccc(N(CC(=O)NCCSCc2ccc(Cl)cc2)S(C)(=O)=O)c1C	?	-3%	-8%	.	-19%
COC(=O)c1c(-c2ccc(Cl)cc2)noc1N1CCN(c2ccc(F)cc2)CC1	8%	.	-3%	.	-15%
Cc1ccccc1OCc1nc2ccccc2n1Cc1ccccc1Cl	3.5µM*	.	3%	.	-1%
O=C1CN(C(=O)c2ccc(Br)o2)C(c2ccc(F)cc2)c2cc(Cl)ccc2N1 (centres undefined)	3.5µM*	-4%	-11%	17	6%[57.5 µM]
Cc1cccc(NC(=O)C2CCN(S(=O)(=O)c3ccc4c(c3)NC(=O)CO4)CC2)c1	-14%	2%	-8%	-134*	i
COc1ccccc1N(Cc1ccccc1)S(=O)(=O)c1cccc(C(=O)Nc2ncccc2C)c1	?	7%	-3%	2	-7%
O=C(OCc1ccccc1)N(CCF)c1cn(Cc2ccccc2)c(=O)n(Cc2ccccc2)c1=O	10µM*	18%	-3%	.	-18%
CCC(C)Cn1c(/C=C/c2ccccc2)nc2ccccc21 (centres undefined)	?	.	17%	.	-35%
CCc1ccccc1N1CC(c2nc3ccccc3n2CCOc2ccc(Cl)c(C)c2)CC1=O (centres undefined)	?	.	?	.	-96%
COC(=O)C1=C(C)N(c2ccc(OC)cc2)C(C)=C(C(=O)OC)C1c1ccccc1	8.9µM*	-2%	-9%	-1	-38%
COc1ccccc1OCC(=O)NC1CCCc2ccccc21 (centres undefined)	11µM*	13%	21%	7	i
Cc1ccc(Nc2c(-c3ccsc3)nc3c(C)cccn23)cc1	?	.	3%	.	-77%
CN(C)c1ccc(N=Nc2nccs2)cc1	?	-2%	11µM*	.	-38%
Cc1ccc(O)c(N=NC2=C(O)CC(C)(C)CC2=O)c1	?	-3%	13µM*	-1	-3%
CCc1cccc(-n2nnc(-c3nc(-c4cccs4)no3)c2N)c1	4%	.	-8%	.	i
CC(C)c1ccc2c(c1)CCC1C(C)(CN)CCCC21C (centres undefined)	5.6µM*	1%	?	21	i
O=C(Nc1cccc(Cl)c1)c1ccc2nc(Cc3ccccc3)oc2c1	10µM*	.	?	.	-35%
COc1cccc(NC(=O)CN(C)C(=O)c2cc(-c3ccc(F)cc3)nc3ccccc23)c1	7.1µM*	-20%	?	-11	-37%
CCOC(=O)C(=NCCCN(C)C)NNc1ccc(Br)cc1	4µM*	-1%	?	6	24%
SMILES	GLP1R inv ag	GLP-1R agonist	HEK293 tox	TSHR antag	PTHR1 ag
CCCn1c(NC(=O)c2ccccc2)nc2ccccc21	11µM*	6%	?	4	-28%
CNc1sc(C(=O)c2cccs2)c(N)c1-c1nc2ccccc2s1	?	3%	?	-14	-8%[57.5 µM]
NC(=O)C1CCN(c2nc(-c3cccc([N+](=O)[O-])c3)cs2)CC1	.	.	.	-7	.
Cc1nn(-c2c(Cl)cc(Cl)cc2Cl)c(=O)c2ccccc12	8.9µM*	-2%	7%	3	-13%
Cc1sc(-n2cccc2)c(C(C)NC(=O)Nc2cccc(C(F)(F)F)c2)c1C (centres undefined)	8.9µM*	.	-7%	.	-46%
CC1(C)CC(NC(=O)N2c3ccccc3Sc3ccccc32)CC(C)(C)N1	5µM*	1%	?	4	-25%
C=CC[C@@H](CC(=O)N(CCO)Cc1ccccc1)C(=O)N[C@@H](COC(=O)[C@@H](CC=C)CC(=O)OC(C)(C)C)Cc1c[nH]c2ccccc12	10µM*	-3%	?	-2	3%
Cc1ccnc(NC(=O)c2ccc(S(=O)(=O)N3CCCCC3)cc2)c1	-6%	1%	-1%	-4	-13%
O=C(C1CCCCC1)N(Cc1cccnc1)c1nc2ccc(F)cc2s1	11µM*	.	0%	.	-2%
CN(C)c1oc(/C=C/c2ccc(F)cc2)nc1C#N	2%	.	6%	.	-8%
CC(=O)Nc1ccc(S(=O)(=O)NC2CCCCCC2)cc1	13%	8%	-2%	2	i
CCN(CC)CCNC(=O)c1ccc(NC(=O)COc2ccc3c(c2)CCC3)cc1	4.5µM*	7%	-16%	3	22%
O=C(O)c1ccc2c(c1)C(=O)N([C@H](Cc1ccc(O)c(O)c1)C(=O)O)C2=O	.	.	.	35	.
CC1C(=O)N(Cc2ccc([N+](=O)[O-])cc2)c2ccccc2N1C(=O)c1c(F)cccc1F (centres undefined)	10µM*	4%	1%	-26	-74%
Cc1oc(-c2ccc(Cl)cc2)nc1CS(=O)CC(=O)NCCCN1CC(C)CC(C)C1 (centres undefined)	5.6µM*	8%	?	4	i
Cc1ccc(-c2nnc3c4ccccc4c(C)nn23)cc1NC(=O)c1ccccc1	11%	.	-3%	.	i
CC(=O)O[C@H]1C[C@@H]2CC[C@@H]3[C@H](CC[C@]4(C)[C@H](OC(C)=O)[C@@H](N5CC[N+](C)(C)CC5)C[C@@H]34)[C@@]2(C)C[C@@H]1N1CC[N+](C)(C)CC1	.	-3%	.	.	.
O=C1NN=C(c2ccc(Cl)cc2)CC1c1cccc(Cl)c1 (centres undefined)	?	7%	1%	-15	-2%
CC1Cc2ccccc2N1C(=S)NC(=O)c1ccc(Cl)cc1Cl (centres undefined)	10µM*	-15%	?	-10	-17%
O=C(O)CSc1nnc(COc2ccccc2)n1-c1ccccc1	7%	-4%	-21%	2	i
Cc1ccc(S(=O)(=O)N(CC(=O)Nc2ccccc2C(=O)O)c2cccc(Cl)c2C)cc1	8.9µM*	-10%	-16%	-15	-4%
CCOc1ccc(OCC)c(NC(=O)CN2CCN(c3cc(C)ccc3C)CC2)c1	13µM*	0%	?	-3	-14%

Assay outcomes: PubChem, National Center for Advancing Translational Sciences (NCATS)
